In all, about 5,500 compounds went through this assay and about 2,000 (36%) were called active. About 18% were inconclusive and are not listed. No stated cut-off is given here; in the data, active means normalized growth mostly below about 0.91 (no sharp cut-off); inconclusive means no clear call, values can overlap the other calls; inactive means mostly above about 0.92. Some of the results follow.
Test: chemical genetic growth profiling, strain panel (AID 1159580);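 further: tested at 20 µM; growth read once vehicle control cultures reached saturation at 30 °C; 1 = growth at the plate median or of vehicle wells; lower values mean less growth of the strain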
Settings: growth OD
[1] = S. cerevisiae deletion strains, locus YGR078C, strain PAC10, active compounds read low
[2] = S. cerevisiae deletion strains, locus YNL322C, strain KRE1, active compounds read low

Measured: normalized growth

CCC(C)N(C)C(=O)c1cc2ccccc2c(-c2ccccc2Cl)n1 (stereo unspecified)
inactive: S. cerevisiae deletion strains, locus YAL040C, strain CLN3, active compounds read low 0.965 | S. cerevisiae deletion strains, locus YDR363W, strain ESC2, active compounds read low 0.973 | S. cerevisiae deletion strains, locus YER002W, strain NOP16, active compounds read low 1.03 | [1] 0.998 | S. cerevisiae deletion strains, locus YNL175C, strain NOP13, active compounds read low 1 | S. cerevisiae deletion strains, locus YNL197C, strain WHI3, active compounds read low 0.95 | S. cerevisiae deletion strains, locus YNL224C, strain SQS1, active compounds read low 0.988 | [2] 0.987 | S. cerevisiae deletion strains, locus YOR083W, strain WHI5 (second series), active compounds read low 0.955

S=c1[nH]c2ccccc2[nH]1
inactive: S. cerevisiae deletion strains, locus YAL013W, strain DEP1, active compounds read low 0.988 | S. cerevisiae deletion strains, locus YBR229C, strain ROT2, active compounds read low 1.01 | S. cerevisiae deletion strains, locus YDL101C, strain DUN1, active compounds read low 1.02 | S. cerevisiae deletion strains, locus YDR150W, strain NUM1, active compounds read low 0.993 | S. cerevisiae deletion strains, locus YEL061C, strain CIN8, active compounds read low 0.982 | [1] 1.02 | S. cerevisiae deletion strains, locus YHR030C, strain SLT2, active compounds read low 1 | S. cerevisiae deletion strains, locus YHR087W, strain rtc3, active compounds read low 1.01 | S. cerevisiae deletion strains, locus YJR043C, strain POL32, active compounds read low 0.988 | S. cerevisiae deletion strains, locus YJR075W, strain HOC1, active compounds read low 1.01 | S. cerevisiae deletion strains, locus YLR039C, strain RIC1, active compounds read low 0.99 | S. cerevisiae deletion strains, locus YLR058C, strain SHM2 (second series), active compounds read low 0.991 | S. cerevisiae deletion strains, locus YLR085C, strain ARP6, active compounds read low 0.976 | S. cerevisiae deletion strains, locus YLR262C, strain YPT6, active compounds read low 0.986 | S. cerevisiae deletion strains, locus YML094W, strain GIM5, active compounds read low 1.06 | S. cerevisiae deletion strains, locus YMR219W, strain ESC1, active compounds read low 0.999 | S. cerevisiae deletion strains, locus YMR263W, strain SAP30, active compounds read low 0.984 | S. cerevisiae deletion strains, locus YMR307W, strain GAS1, active compounds read low 0.87 | S. cerevisiae deletion strains, locus YNL128W, strain TEP1, active compounds read low 1.02 | S. cerevisiae deletion strains, locus YNL153C, strain GIM3, active compounds read low 1.01 | S. cerevisiae deletion strains, locus YNL298W, strain CLA4 (second series), active compounds read low 0.997 | [2] 1 | S. cerevisiae deletion strains, locus YNR030W, strain Alg12, active compounds read low 1.01 | S. cerevisiae deletion strains, locus YPL055C, strain LGE1, active compounds read low 0.961 | S. cerevisiae deletion strains, locus YPL241C, strain CIN2, active compounds read low 1.03 | S. cerevisiae deletion strains, locus YPR135W, strain CTF4, active compounds read low 1.01 | S. cerevisiae strains, strain wild type, active compounds read low 0.995

From PubChem BioAssay AID1159580 (chemical genetic matrix, 2015)
